The test system of the experiment is NanoLuc luciferase (NLuc). Briefly: residual bioluminescent signal relative to negative (DMSO) control; higher = less interference (more residual luciferase signal). As for the experimental part:
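Purified luciferase (FLuc 10 nM + 10 uM D-luciferin; NLuc 10 pM + 10 uM furimazine; RLuc 50 pM + 2 uM coelenterazine) in 384-well plates; metal salt pre-incubated with enzyme 10 min at RT, substrate added and luminescence read after 10 min. Signal normalised to plate DMSO negative control (% N_VALUE = x/mean neg *100); triplicate wells at 0.01, 1 and 5 mM salt.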

The mark [1] stands for this setting: metal salt concentration 0.01 mM, HEPES conditions (100 mM HEPES, 0.1% BSA, pH 7.5).
The mark [2] stands for this setting: metal salt concentration 0.01 mM, screening conditions (PBS, 0.1% BSA, pH 7.4).
Where [3] appears, read: metal salt concentration 1 mM, HEPES conditions (100 mM HEPES, 0.1% BSA, pH 7.5).
Where [4] appears, read: metal salt concentration 1 mM, screening conditions (PBS, 0.1% BSA, pH 7.4).
The mark [5] stands for this setting: metal salt concentration 5 mM, HEPES conditions (100 mM HEPES, 0.1% BSA, pH 7.5).
The mark [6] stands for this setting: metal salt concentration 5 mM, screening conditions (PBS, 0.1% BSA, pH 7.4).

± gives the standard deviation of the averaged measurements.

In the case of `O=[N+]([O-])[O-].O=[N+]([O-])[O-].[Pb+2]` [lead(II) nitrate], the residual bioluminescent signal turned out to be 94 ± 3.2% under setting [1]; 93.8 ± 2.2% under setting [2]; 26.7 ± 2.9% under setting [3]; 88.2 ± 4.3% under setting [4]; 7.56 ± 0.53% under setting [5]; 44.2 ± 9% under setting [6].

Consider `O=[N+]([O-])[O-].O=[N+]([O-])[O-].O=[N+]([O-])[O-].[Al+3]` [aluminium nitrate], for which the residual bioluminescent signal by setting is: under setting [1], 95.9 ± 2.5%; under setting [2], 100 ± 2.5%; under setting [3], 68.7 ± 3.2%; under setting [4], 89.9 ± 5.7%; under setting [5], 107 ± 1.8%; under setting [6], 103 ± 4.9%.

On to `[Cl][Sn][Cl]` [tin(II) chloride], for which the residual bioluminescent signal is, setting by setting: under setting [1], 95.8 ± 2.9%; under setting [2], 97 ± 5.1%; under setting [3], 90.1 ± 5%; under setting [4], 84.2 ± 6.6%; under setting [5], 87.3 ± 5%; under setting [6], 0.413 ± 0.39%.

In the case of `O=[N+]([O-])[O-].O=[N+]([O-])[O-].[Cu+2]` [copper(II) nitrate], the residual bioluminescent signal by setting is: under setting [1], 95.5 ± 6.9%; under setting [2], 90.4 ± 2.7%; under setting [3], 0.235 ± 0.062%; under setting [4], 0.732 ± 0.11%; under setting [5], 0.689 ± 0.91%; under setting [6], 0.201 ± 0.12%.

Take `O=[N+]([O-])[O-].[K+]` [potassium nitrate]: the residual bioluminescent signal is, setting by setting: under setting [1], 95.2 ± 2.4%; under setting [2], 104 ± 1.6%; under setting [3], 90.9 ± 1.1%; under setting [4], 94.9 ± 3.4%; under setting [5], 101 ± 2%; under setting [6], 101 ± 4.7%.

Regarding `O=[N+]([O-])[O-].O=[N+]([O-])[O-].[Ni+2]` [nickel(II) nitrate], the residual bioluminescent signal is 89 ± 2% under setting [1]; 94.5 ± 3.8% under setting [2]; 87.6 ± 4.2% under setting [3]; 91.4 ± 1.8% under setting [4]; 89.9 ± 2.2% under setting [5]; 78.1 ± 3.4% under setting [6].

As for `O=[N+]([O-])[O-].O=[N+]([O-])[O-].[Cd+2]` [cadmium nitrate], the residual bioluminescent signal reads like this: under setting [1], 93.8 ± 1.4%; under setting [2], 98.2 ± 1.1%; under setting [3], 74.64 ± 0.51%; under setting [4], 62.1 ± 7.8%; under setting [5], 84.1 ± 2.6%; under setting [6], 22.1 ± 1.6%.

`O=[N+]([O-])[O-].[Ag+]` [silver nitrate]: the residual bioluminescent signal is, setting by setting: under setting [2], 28 ± 4.6%; under setting [4], 1.98 ± 0.46%; under setting [6], 2.05 ± 0.58%.

(Values after the supplement of paper PMC11628255, “Interference of metal ions on the bioluminescent signal of firefly, Renilla, and NanoLuc luciferases in high-throughput screening assays” (Frontiers in Chemistry, 2024).)
